MPTP inh: mitochondrial permeability transition pore inhibitors, primary screen, biochemical, isolated mouse mitochondria, absorbance; Ca2+ swelling absorbance, 30 min; inhibition, % at 10 µM; 360,000 compounds, 1.4% hits; AID 602449, 2012;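 active means inhibition of 50% or more, scaled per plate between neutral and stimulator controls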;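 further: 0% = DMSO wells given calcium and 100% = 1 mM EGTA wells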
TAG inh: inhibitors of triacylglycerol accumulation, primary screen, cell-based, uHTS, fluorescence, H9c2; H9c2 cells, Nile Red lipid (TAG) fluorescence; cells loaded with 200 µM oleic acid; inhibition, % at 12.5 µM; 230,000 compounds, 0.66% hits; AID 651582, 2012;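 active means pattern-corrected inhibition of lipid staining of at least 50% with the nuclear-stain viability signal not falling by more than 50%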;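 further: 0% = DMSO wells and 100% = triacsin C control wells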
NadD inh: inhibitors of S. aureus NadD, primary screen, biochemical, colorimetric, uHTS; purified NadD enzyme, colorimetric absorbance read-out; inhibition, % at 20 µM; 360,000 compounds, 0.78% hits; in the data active means inhibition above about 26%
aDG glyco act: activators of alpha-DG glycosylation, primary screen, uHTS, Pro5-aDG cells, AlphaScreen; alpha-DG glycosylation AlphaScreen (IIH6); 0% Pro5, 100% B10-LARGE cell signal; activation, % at 10 µM; 360,000 compounds, 0.22% hits; AID 624168, 2012;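 active means activation of at least 8% versus controls, or a plate z-score of at least 8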;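 further: Pro5 are CHO cells carrying HIG-tagged alpha-DG that lacks glycosylation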
The depositor's hits bear a star; nt = no result shown. Compounds with a hit are over-represented: about 2.7% of the library has one in this group of screens.

SMILES	MPTP inh	TAG inh	NadD inh	aDG glyco act
Cc1ccc2nc(NCc3ccccc3)[nH]c2c1	1	60*	-3	0
N=C(N)c1ccc(N=Nc2c(O)ccc3c2[nH]c2ccccc23)cc1	5	26	42*	-1
Cc1ccccc1NC(=O)Cc1nc(COC(=O)Cc2c(F)cccc2Cl)cs1	-1	-13	0	0
CN1OC[C@@H]2CN(S(=O)(=O)c3ccccc3)[C@H](c3ccc(-n4ccnc4)cc3)C[C@@H]21	-2	nt	-7	0
Cc1nnc(SCC(=O)NCC(=O)Nc2ccc(F)c(F)c2F)n1Cc1ccccc1	-1	-1	-2	0
COc1cccc2c1C(=O)c1c(O)c3c(c(O)c1C2=O)C[C@@](O)(C(=O)CO)C[C@@H]3OC1CC(N)C(O)C(C)O1 (some centres not stated)	5	36	53*	-1
Cc1ccc(NC(=O)C(c2ccccc2)C2CCCC2)cc1 (configuration not stated)	46	nt	-3	0
CC1C(=O)N2CCCc3cc(S(=O)(=O)N4CCN(c5ccc(F)cc5)CC4)cc1c32 (configuration not stated)	-1	nt	0	7
O=Nc1c(-c2c(O)[nH]c3cc(Br)ccc23)[nH]c2ccccc12	12	84*	19	0
COc1ccccc1N(/N=C1\Sc2ccccc2C1=O)C(C)=O	2	69*	-4	0
CCOC(=O)c1cc2c(=O)n3cccc(C)c3nc2n(Cc2ccco2)c1=NC(=O)c1ccc(C)cc1	0	-7	0	0
CC1(C)CC(=O)c2c(O)cc(OCC(=O)Nc3ccc(S(N)(=O)=O)cc3)cc2O1	0	nt	5	0
Cn1ncc2c(O/N=C(\N)c3ccc(C(F)(F)F)cc3)ncnc21	-1	86*	-4	0
O=C(c1ccco1)N1CCN(S(=O)(=O)c2cccc([N+](=O)[O-])c2)CC1	-1	16	1	0
COc1ccc(-c2cc(-c3ccccc3)nc(SCC(=O)Nc3ncc(C)s3)c2C#N)cc1	6	nt	34*	0
COc1cc([C@H]2c3[nH]c4ccccc4c3C[C@H]3C(=O)N4[C@@H](c5cc(OC)c(OC)c(OC)c5)c5[nH]c6ccccc6c5C[C@H]4C(=O)N23)cc(OC)c1OC	2	50*	3	-1
COc1ccc(C(CNc2ccc(C(F)(F)F)cn2)N(C)C)cc1OC (configuration not stated)	0	nt	-9	0
COc1ccc(Cl)cc1NC(=O)COC(=O)c1cc(NS(=O)(=O)c2cccs2)ccc1O	-25	nt	33*	0
Cc1cc(C2=CC(=O)C[C@H](c3ccc(F)cc3)C2)ccc1F	2	-2	0	0
CN1CCN(CCNC(=O)c2ccc3nc(-c4ccc(F)cc4)c(-c4ccc(F)cc4)nc3c2)CC1	2	nt	-10	8.0*
CCc1ccc(NC2=CC(=O)C(=O)c3ccccc32)cc1	5	23	10	5.4*
COc1cc(/C=C2\C(=N)N3N=C(S(C)(=O)=O)SC3=NC2=O)cc(OC)c1OCCOc1ccc(C)cc1	5	nt	30*	0
CCOC(=O)c1sc(NC(=O)c2sccc2C)cc1C	11	51*	1	0
O=C1C(=Cc2cn(-c3ccccc3)nc2-c2ccc(OCc3ccc(Cl)cc3)cc2)SC(=S)N1CCS(=O)(=O)O	1	15	60*	0
Cc1ccc(S(=O)(=O)NN=CC=CC=NNS(=O)(=O)c2ccc(C)cc2)cc1	-2	6	13	0
SMILES	MPTP inh	TAG inh	NadD inh	aDG glyco act
O=c1oc2ccccc2c(NCc2ccccc2F)c1[N+](=O)[O-]	-6	nt	1	0
CC(=O)Nc1ccc(NC(=O)CSc2nc3nc(-c4cccs4)cc(C(F)(F)F)c3c(=O)[nH]2)cc1	2	7	14	0
CC(=O)Nc1ccc(Oc2nc(C(F)(F)F)nc3ccccc23)cc1	0	nt	-6	0
Cc1ccc(Nc2nc(N)nc(CCl)n2)c(C)c1	4	80*	0	0
COc1cccc(-n2c(SCc3cc(=O)oc4cc(O)c(O)cc34)nc3ccccc3c2=O)c1	29	nt	65*	0
COc1ccc2c(c1)C1C=CCC1C(c1cc3c(cc1Br)OCO3)N2 (configuration not stated)	1	26	44*	0
CC1(c2nnnn2Cc2ccccc2)CCC(=O)N1CCc1ccccc1F (configuration not stated)	0	nt	0	0

Screening data as filed in PubChem.
